According to PubChem BioAssay AID588342 (National Center for Advancing Translational Sciences (NCATS), 2011):
Among all 360,000 compounds or so, about 25,000 (6.9%) were called active. Inconclusive results (about 9%) are left out. Shown is part of a subset that was picked to be rich in actives. Unmarked numbers belong to inactive results. The call rests on the fitted dose curve; in most records, active means well fitted inhibition curve with a large enough effect; inconclusive means small, poorly fitted or top-dose-only effect; inactive means flat fitted curve, though single readings scatter.

Each molecule was assayed against Luciferin 4-monooxygenase (Photinus pyralis) (UniProt P08659) (assay: qHTS profiling assay for firefly luciferase inhibitor/activator using purifed enzyme and Km concentrations of substrates (counterscreen for miR-21 project)). Settings: purified FLuc, luminescence inhibition; series mostly up to 57.5 µM; activity change, negative = inhibition: at the top concentration.
Method in brief: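 Biochemical qHTS of compounds, final roughly 60 µM downward over six points, against 10 nM purified firefly luciferase using Km concentrations of substrates (10 uM D-luciferin, 10 uM ATP) in Tris acetate pH 7.5 buffer; luminescence output.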
Further: nearly all actives have a fitted effect of over 55% in size.
Potency means the concentration at half of the fitted maximal effect.
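Wherever activity change, negative = inhibition is given: plate controls were vehicle for no effect and reference inhibitor for full effect.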

Luciferin 4-monooxygenase (Photinus pyralis), sequence (P08659 whole entry, looked up): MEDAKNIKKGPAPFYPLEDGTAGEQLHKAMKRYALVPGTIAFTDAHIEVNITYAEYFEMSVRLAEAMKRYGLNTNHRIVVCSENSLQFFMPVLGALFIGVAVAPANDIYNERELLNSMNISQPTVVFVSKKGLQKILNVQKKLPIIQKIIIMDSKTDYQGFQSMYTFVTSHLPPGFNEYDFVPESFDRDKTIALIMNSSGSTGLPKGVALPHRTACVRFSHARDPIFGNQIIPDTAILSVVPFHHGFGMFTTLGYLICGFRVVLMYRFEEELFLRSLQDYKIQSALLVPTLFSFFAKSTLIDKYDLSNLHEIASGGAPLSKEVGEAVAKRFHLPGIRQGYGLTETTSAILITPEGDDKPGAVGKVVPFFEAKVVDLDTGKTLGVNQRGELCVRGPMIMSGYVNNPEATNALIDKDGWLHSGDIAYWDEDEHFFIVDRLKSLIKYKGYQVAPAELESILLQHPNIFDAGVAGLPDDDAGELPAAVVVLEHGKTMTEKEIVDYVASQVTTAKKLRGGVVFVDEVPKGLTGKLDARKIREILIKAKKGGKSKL

Row | Structure (SMILES) | Potency | activity change, negative = inhibition [%]
1 | COc1ccc(OCCCC(=O)Nc2cccc(S(=O)(=O)N3CCCCCC3)c2)cc1 | – | -12.1
2 | CCOC(=O)c1cccc(NC(=O)c2cc(S(=O)(=O)N3CCCC(C)C3)cn2C)c1 (stereo unspecified) | – | 4.78
3 | O=C(NCCCO)C(=O)Nc1c2c(nn1-c1ccccc1)CSC2 | – | -8.71
4 | COc1ccc(-c2cc(=O)c3c(O)cc(O[C@@H]4O[C@H](CO[C@@H]5O[C@@H](C)[C@H](O)[C@@H](O)[C@H]5O)[C@@H](O)[C@H](O)[C@H]4O)cc3o2)cc1O | – | -3.38
5 | C/C(=N\NS(=O)(=O)c1cccc([N+](=O)[O-])c1)c1cc2ccccc2o1 | – | -0.43
6 | COc1ccc(CN2CCc3nc(Nc4ccccc4)ncc3C2)c(OC)c1OC | – | 2.56
7 | Cc1nn(C)cc1/C=N/NC(=O)c1sc2ccccc2c1Cl | 26.9 µM (active) | –
8 | CC(C)N1CCC(NC(=O)Nc2ccccc2)CC1 | – | 0.545
9 | Nc1nc(SCC(=O)Nc2ccc(Cl)c([N+](=O)[O-])c2)n[nH]1 | – | -12.4
10 | O=C(/C=C/c1ccco1)NC(=S)N1CCCCC1 | – | -16.9
11 | Cc1cccc(NC(=O)CSc2nc3c(c(=O)[nH]2)CCCC3)c1C | – | 1.26
12 | CC[n+]1c(C)n(-c2ccccc2)c2ccc(NC(C)=O)cc21 | – | 5.93
13 | CCOc1cc(C(=S)N2CCOCC2)ccc1O | – | -19.3
14 | CCCCN1CC(c2nc3ccccc3n2CCCCOc2ccc(C)cc2C)CC1=O (stereo unspecified) | – | -1.5
15 | CCOc1ccc(NC(=O)C2CCN(S(=O)(=O)c3cc(-c4noc(C)n4)ccc3C)CC2)cc1 | – | 1.53
16 | COc1ccc(OC)c(/C=N/NC(=O)CSc2nnc(C)n2-c2ccccc2)c1 | inactive | –
17 | COCCn1c(C)cc(C2=NNC(=Nc3ccc(F)cc3)SC2)c1C | 3.38 µM (active) | –
18 | CCNc1nc(SCCOc2ccccc2)nc(N(C)C)n1 | – | -13.8
19 | COc1ccccc1OCCCC(=O)Nc1ccc2c(c1)OCCO2 | – | -18.1
20 | Cc1ccc(C)c(N2CCN(C(=O)CCc3c(C)nc4c(c3C)c(=O)n(C)c(=O)n4C)CC2)c1 | – | 2.81
21 | COc1cc(Cl)c(NC(=O)CC(C)S(=O)(=O)c2cc3c(cc2C)NC(=O)CO3)c(OC)c1 (stereo unspecified) | – | 4.64
22 | O=C(NCC1CCCO1)c1ccc(S(=O)(=O)Nc2ccc(F)cc2)cc1 (stereo unspecified) | – | 10.4
23 | CCc1ccc(-c2nn(-c3ccccc3C)cc2C(=O)N2CCN(C3CCS(=O)(=O)C3)CC2)cc1 (stereo unspecified) | – | 2.23
24 | COc1cccc2sc(N(CCCN(C)C)C(=O)C(c3ccccc3)c3ccccc3)nc12 | – | 6.95
25 | CCOc1ccc(/C=N\NC(=O)c2c(C)nc3cc(C)ccn23)cc1 | – | -1.47
26 | CCc1ccc(N(CC)C(=O)CCn2cnc3onc(-c4ccc(F)cc4)c3c2=O)cc1 | – | -0.244

Row | Structure (SMILES) | Potency | activity change, negative = inhibition [%]
27 | Fc1ccc(/C=N/Nc2nc(-c3cccnc3)nc3ccccc23)cc1 | 2.13 µM (active) | –
28 | COc1ccccc1-c1cc(C(=O)N2CCCCC2)no1 | 5.36 µM (active) | –
29 | N/C(=N\OC(=O)c1ccc([N+](=O)[O-])cc1)c1ccccn1 | 0.601 µM (active) | –
30 | COc1ccc(S(=O)(=O)/N=C2\C=C(NS(=O)(=O)c3ccccc3)C(=O)c3ccccc32)cc1 | 15.1 µM (active) | –
31 | Cc1ccc(OCC(=O)Nc2ccccc2C(=O)NC2CC2)cc1 | – | 3.57
32 | Cc1ccc2c(c1)C1CN(C)CCC1N2S(=O)(=O)c1cccc(F)c1 (stereo unspecified) | – | 3
33 | O=C(Cc1cccs1)N(CC1CCCO1)C1(C(=O)NC2CCCCC2)CCCCC1 (stereo unspecified) | – | -2.36
34 | COc1ccc(/C=C/C(=O)Nc2ccc(C)cc2)cc1S(=O)(=O)N1CCOCC1 | – | -3.53
35 | O=C(CSc1nnc(CN2CCCC2)n1-c1ccc(F)cc1)c1ccc2c(c1)OCO2 | – | 2.79
36 | C=CCn1c(C)cc(C2=NNC(=NCC)SC2)c1C | 0.151 µM (active) | –
37 | Cc1ccc(C(C[N+](=O)[O-])c2c(C)cc3ccccn23)cc1 (stereo unspecified) | – | 0.648
38 | Cc1ccc(-n2ncc3c(=O)n(Cc4cccc(C(F)(F)F)c4)cnc32)cc1C | – | -6.53
39 | Cc1cc(=O)n2[nH]c(-c3cccc(Cl)c3)cc2n1 | 15.1 µM (active) | –
40 | C/C(N)=C(/C#N)C(=O)COC(=O)CNS(=O)(=O)c1ccc(C)cc1 | – | 2.08
41 | CN(c1ccc(C(=O)NCCC2=CCCCC2)cc1)S(C)(=O)=O | 9.53 µM (active) | –
42 | O=C(COc1ccc(S(=O)(=O)Nc2cccc(C(F)(F)F)c2)cc1)N1CCOCC1 | – | 3.06
43 | COc1ccc(NC(=O)c2cnc(Nc3ccc(C)c(Cl)c3)c3ccccc23)cc1OC | – | -0.0929
44 | Cc1cccc(NC(=O)CSc2nc3c(oc4ccccc43)c(=O)n2-c2ccc(F)cc2)c1 | – | 3.43
45 | O=C(Nc1cccc(OCC(=O)N2CCOCC2)c1)C1CCCCC1 | – | 0.505
46 | COc1ccc(-c2cc3nc(C)c(CCC(=O)NC(C)CCc4ccco4)c(C)n3n2)c(OC)c1 (stereo unspecified) | – | 1.35
47 | CCOc1ccccc1N(C)C(=O)c1cc2c(s1)-c1ccccc1OC2 | – | -17.2
48 | COc1ccc(C(=O)Nc2ccc3c(c2)OCO3)cc1OC | 10.7 µM (active) | –
49 | C/C(=C\C(=O)c1ccccc1)Nc1cccc(O)c1 | 3.38 µM (active) | –
50 | CCc1nc2ccccc2c(C(=O)OC2CCCCC2=O)c1C (stereo unspecified) | – | -1.89
51 | CCn1nc(C(=O)Nc2ccc(N3CCOCC3)cc2)c2ccccc2c1=O | – | -3.82
52 | Nc1[nH][nH]c(=O)c1N=Nc1ccc2c(c1)OCO2 | 13.5 µM (active) | –

Row | Structure (SMILES) | Potency | activity change, negative = inhibition [%]
53 | Cc1ccc(C)c(CN2C(=O)c3ccccc3S(=O)c3ccc(C(=O)N4CCOCC4)cc32)c1 (stereo unspecified) | – | -4.41
54 | Cc1ccccc1CN1CCC(CNC(=O)c2cc3ccc4cccnc4c3[nH]2)CC1 | – | -4.76
55 | CCOC(=O)N1CCc2c(sc(NCc3cccc(F)c3)c2C(=O)Nc2ccccc2OCC)C1 | – | -18.1
56 | COc1ccc(/C=N/Nc2ccccc2C(=O)O)cc1 | 0.151 µM (active) | –
57 | CCCCNC(=O)c1cc(-c2ccc(Cl)c(Cl)c2)on1 | – | 2.84
58 | Cc1cccc2c1-c1sc(C(=O)Nc3ccc(F)cc3F)cc1CO2 | – | -14
59 | COc1cc(C(=O)NCCc2csc3nc(-c4ccccc4C)nn23)cc(OC)c1OC | – | -6.88
60 | CCOC(=O)c1c(C)[nH]c(C)c1S(=O)(=O)NCC(=O)NCc1cccc(C)c1 | – | -1.22
61 | CC(=O)c1cnc(-c2ccccc2)s1 | – | -17.3
62 | CCN(CCCNC(=O)c1c(C)oc2ncn(CC(C)C)c(=O)c12)Cc1ccccc1 | – | -0.305
63 | CC(C)CNC(=O)COC(=O)/C=C/c1ccccc1[N+](=O)[O-] | – | -0.249
64 | CCOC(=O)c1cc2c(=O)n3ccccc3nc2n(CC2CCCO2)c1=NC(=O)c1ccc(C(C)(C)C)cc1 (stereo unspecified) | – | 1.25
65 | O=C(c1ccco1)n1nc(-c2ccc(Cl)cc2)nc1NCc1ccccc1 | – | -15.5
66 | O=C(Cn1nnc(-c2ccccc2)n1)NC(=O)NC1CCCC1 | – | 3.07
67 | COc1ccccc1C(=O)Nn1c(-c2cccs2)nc2ccccc2c1=O | – | 0.184
68 | CCc1nn(CCCC(=O)NCc2ccccc2OC)c(=O)c2cc3occc3n12 | – | 1.41
69 | COc1ccc(-c2nc3ccccc3s2)cc1NC(=O)COc1ccccc1C | – | 0.496
70 | COC(=O)C1=C(C(=O)c2ccc(C)cc2)C(c2ccccc2)n2nnnc2N1 (stereo unspecified) | – | -5.96
71 | COc1cc(/C=C(\C#N)c2nc3ccccc3[nH]2)ccc1O | 4.78 µM (active) | –
72 | COc1cc2ccccc2cc1C(=O)Nc1ccc(NC(=O)c2cccs2)cc1 | – | -10.6
73 | Cc1ccc(C(=O)NNC(=O)c2ccncc2)cc1S(=O)(=O)N1CCCCC1 | – | -0.932
74 | COc1ccccc1CCNC(=O)C1CCN(C(=O)/C=C/c2ccccc2)CC1 | 21.3 µM (active) | –
75 | CN(C(=O)Cn1nnc(-c2ccc(F)cc2)n1)C1CCS(=O)(=O)C1 (stereo unspecified) | – | 3.37
76 | O=C(c1cccs1)c1cn(CCOc2ccc(Cl)cc2)c2ccccc12 | – | -4.78
77 | COc1cccc2cc(C(=O)NCc3ccc(C)cc3)c(=N)oc12 | 5.36 µM (active) | –
78 | Cc1ccc(NC(=O)c2ccc(Oc3ncccn3)cc2)cc1 | 15.1 µM (active) | –

Row | Structure (SMILES) | Potency | activity change, negative = inhibition [%]
79 | C[N+]1(CCNC(=O)/C=N/O)CCCCC1 | – | 1.69
80 | C[C@H](NC(=O)c1[nH]cnc1C(=O)Nc1nccs1)c1ccccc1 | – | -2.61
81 | Cc1cc(C(=O)OCC(=O)N2c3ccccc3NC(=O)C2(C)C)c(C)n1-c1ccccc1 | – | -13.2
82 | COc1ccc(-c2[nH]nc(-c3ccccc3)c2-c2nc3ccccc3[nH]2)cc1 | – | -0.473
83 | Cc1ccc2c(c1)N(CC(=O)N1CCOCC1)C(=O)CO2 | – | 2.75
84 | COc1cccc(-n2ccn(CC(=O)NCc3ccc(C)cc3)c(=O)c2=O)c1 | – | 4.44
85 | O=C1CCN(C(=S)NCCc2ccccc2)CC1 | – | 0.463
86 | O=C(Nc1ccc(S(=O)(=O)N2CCCC2)cc1Cl)C1=COCCO1 | – | -1.32
87 | COCCOC(=O)c1[nH]c2c(c1C)C(=O)CC(c1ccc(OC)cc1)C2 (stereo unspecified) | – | 2.45
88 | COc1ccc(/C(C)=N/Nc2cc(C(F)(F)F)ccc2Cl)c(OC)c1 | – | 3.38
89 | COc1ccc([C@H]2CC(=O)C=C(c3ccc(C)cc3)C2)cc1 | – | -13.8
90 | CC(=O)c1ccc(S(=O)(=O)N(C)CCCC(=O)N(C)Cc2ccccc2F)cc1 | – | 2.93
91 | O=C(OCc1ccc([N+](=O)[O-])cc1)c1ccccn1 | – | -0.663
92 | COCCNC(=O)c1ccc2c(c1)N(Cc1cccc(Cl)c1)C(=O)c1ccccc1S2(=O)=O | – | 2.89
93 | CCOc1cc2[nH]c(=O)n(Cc3ccc(C(=O)NCCN(CC)CC)cc3)c(=O)c2cc1OCC | – | 1.65
94 | CCC1C(=O)c2ccccc2N(C)C1=O (stereo unspecified) | – | 3.54
95 | O=C(Cc1c(F)cccc1Cl)Nc1ncc([N+](=O)[O-])s1 | 21.3 µM (active) | –
96 | Nc1nnn(CC(=O)N/N=C/c2ccc(O)cc2)n1 | – | -1.83
97 | FC(F)(F)c1cccc(NC(=S)Nc2cccc(Cl)c2)c1 | inactive | –
98 | CCN(CC)CC(=O)Nc1nn(-c2ccccc2)nc1C(N)=O | – | -26.6
99 | S=C(c1ccc(-c2ccccc2)o1)N1CCCCC1 | 2.69 µM (active) | –
100 | Cc1c(C)n(Cc2ccc(Cl)cc2)c2ccc(C(=O)NCCc3ccc(S(N)(=O)=O)cc3)cc12 | – | -12
101 | CN(CC(=O)Nc1ccc(Cl)cc1)CC(=O)Nc1cccc2ccccc12 | – | 2.54
